{"source": "PubChem BioAssay (NCI)", "note": "The panel holds about 79,000 compounds, 15% with a hit somewhere; the sample as a whole holds those more often. Activity calls are given as the source filed them. No stated cut-off is given here; in the data, active means growth inhibition above about 70%; inactive means the rest.", "data": [{"experiment": "NCI Yeast Anticancer Drug Screen. Data for the mec2-1 strain (AID 157)", "conditions": "S. cerevisiae mec2-1 strain, at 50.0 µM, active compounds read high", "experimental": "Growth inhibition of yeast strains with defined genetic alterations is measured as a screen for potential anti-cancer activity. Selected strains with alterations in DNA damage repair or cell cycle control were exposed to compounds and growth inhibition was measured relative to vehicle treated controls. The strain used in this assay is mec2-1", "values": [{"compound": "CCOC(=O)NN(C(=O)OCC)c1c(C)cc(C)c(N(NC(=O)OCC)C(=O)OCC)c1C", "growth inhibition": "7.25% (inactive)"}, {"compound": "O=C(O)CS(=O)(=O)CC(=O)O", "growth inhibition": "-11.4% (inactive)"}, {"compound": "CC1=Nc2c(C)noc2CC(c2ccccc2O)C1", "note": "(stereo not given)", "growth inhibition": "-2.6% (inactive)"}, {"compound": "C=C1C(=O)O[C@@H]2[C@@H]3[C@@H](C)C(=O)C=C[C@]3(C)CC[C@@H]12", "growth inhibition": "-49.1% (inactive)"}, {"compound": "Nc1ccccc1C(F)(F)F", "growth inhibition": "5.65% (inactive)"}, {"compound": "O=C1NC(c2ccc(Cl)cc2)(c2ccc(Cl)cc2)C(=O)N1Cl", "growth inhibition": "-1.6% (inactive)"}, {"compound": "CC(=O)/C(=C\\n1c(=S)[nH]c2ccc([N+](=O)[O-])cc21)C(=O)Nc1ccccc1C", "growth inhibition": "-44.8% (inactive)"}, {"compound": "Cc1ccc(S(=O)(=O)Oc2cccc(C)c2)cc1", "growth inhibition": "17.1% (inactive)"}, {"compound": "CN1c2ccccc2SC1(C)CCC(=O)O", "note": "(stereo not given)", "growth inhibition": "35.9% (inactive)"}, {"compound": "CCOC(=O)COc1cc2c(cc1Cc1ccc3c(c1)OCO3)OCO2", "growth inhibition": "1.95% (inactive)"}, {"compound": "[Co+2].[NH-]C(Cc1ccc(O)cc1)C(=O)O.[NH-]C(Cc1ccc(O)cc1)C(=O)O", "note": "(stereo not given)", "growth inhibition": "10.2% (inactive)"}, {"compound": "CC(C)NC(=O)OCCN=C1c2ccccc2C(Br)C(Br)c2ccccc21", "note": "(stereo not given)", "growth inhibition": "-5.1% (inactive)"}, {"compound": "CCCNC(=O)OCC#CCOC(=O)NCCC", "growth inhibition": "-4.15% (inactive)"}, {"compound": "O=C(Nc1ccc(Cl)cc1)Oc1ccc(Br)cc1Br", "growth inhibition": "-3.95% (inactive)"}, {"compound": "Cc1cc(N2CCOCC2)nc2ccc(Cc3ccc4nc(N5CCOCC5)cc(C)c4c3)cc12", "growth inhibition": "-10.2% (inactive)"}, {"compound": "Cc1cc2ccccc2n1CC(=O)N1CCCC1", "growth inhibition": "-28.6% (inactive)"}, {"compound": "O=C1C[C@@H]2[C@@H](CCC23CCCC3)N1", "growth inhibition": "12.9% (inactive)"}, {"compound": "COC(=O)c1ccc(Cl)nc1", "growth inhibition": "-8.6% (inactive)"}, {"compound": "NNC(=O)Cc1ccc2ccccc2c1", "growth inhibition": "-32.1% (inactive)"}, {"compound": "O=C(O)CCCc1ccc(N(CCO)CCO)cc1", "growth inhibition": "2.55% (inactive)"}, {"compound": "O=C(NCCS(=O)(=O)N1C(=O)C2CCCN2C(=O)[C@@H]1Cc1ccccc1)OCc1ccccc1", "note": "(stereo not given in full)", "growth inhibition": "-0.55% (inactive)"}, {"compound": "Cc1c([N+](=O)[O-])ccn1C", "growth inhibition": "10.9% (inactive)"}, {"compound": "COC(=O)[C@@]12OC[C@]34[C@H]([C@@H](O)[C@@H]1O)[C@@]1(C)CC(=O)C(O)=C(C)[C@@H]1C[C@H]3OC(=O)[C@H](OC(=O)/C=C(\\C)C(C)CO)[C@@H]24", "note": "(stereo not given in full)", "growth inhibition": "-16.7% (inactive)"}, {"compound": "Cc1nc2ccccc2n1CCC(N)=O", "growth inhibition": "-2.1% (inactive)"}, {"compound": "O=C(Nc1cccc(Cl)c1Cl)Oc1cccc2ccccc12", "growth inhibition": "5.15% (inactive)"}, {"compound": "COc1ccc(OC)c(CSc2ccc(OC)c(OC)c2)c1", "growth inhibition": "31.9% (inactive)"}, {"compound": "O=[N+]([O-])c1cccc([I+]c2cccc([N+](=O)[O-])c2)c1", "growth inhibition": "95.8% (active)"}, {"compound": "COc1cc2c(cc1OC)C(Cl)C(c1ccc(Cl)c(Cl)c1)=C2Cl", "note": "(stereo not given)", "growth inhibition": "14.2% (inactive)"}, {"compound": "Fc1cccc(-c2nnc(-c3cccc4ccccc34)o2)c1", "growth inhibition": "-1.8% (inactive)"}, {"compound": "COc1cc([C@@H]2OC(=O)C3C2C(=O)O[C@H]3c2ccc(O)c(OC)c2)ccc1O", "note": "(stereo not given in full)", "growth inhibition": "14.2% (inactive)"}, {"compound": "CCCC1(C)COC(=O)OC1", "growth inhibition": "6.5% (inactive)"}, {"compound": "c1ccc(C(=C2CCCCCCCCCCCCC2)c2ccccc2)cc1", "growth inhibition": "2.9% (inactive)"}, {"compound": "CSc1ccc(NC(=O)Nc2cc(C)c(C)cc2C)cc1", "growth inhibition": "2.1% (inactive)"}, {"compound": "O=C(O)COc1cc2c(cc1Cc1ccc3c(c1)OCO3)OCO2", "growth inhibition": "13.1% (inactive)"}, {"compound": "Cc1ccccc1-c1c(N)nc(N)nc1C(=O)Nc1nccs1", "growth inhibition": "-36.2% (inactive)"}, {"compound": "CC(NCc1cc(O)c(CNC(C)c2ccccc2)cc1O)c1ccccc1", "note": "(stereo not given)", "growth inhibition": "0.4% (inactive)"}, {"compound": "CC12CCC3C(CCC4CC(OC5CCCCO5)CCC43C)C1CC/C2=C/C#N", "note": "(stereo not given)", "growth inhibition": "-7.5% (inactive)"}, {"compound": "C[C@H](C(=O)C12CC3CC(CC(C3)C1)C2)[C@H](O)c1ccccc1", "growth inhibition": "4.7% (inactive)"}, {"compound": "COc1cc2ccnc(CCCc3nccc4cc(OC)c(OC)cc34)c2cc1OC", "growth inhibition": "-4.05% (inactive)"}, {"compound": "Cc1ccc(/C=C/C(=O)c2sc(C(N)=S)nc2C)cc1", "growth inhibition": "14.2% (inactive)"}]}]}
